Measured values taken from PubChem BioAssay (NCI).
About 83,000 compounds went through this panel and 20% of them were active in at least one assay; those are over-represented in the sample as a whole.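 In brief: 96-well plates, 48 h treatment, single concentration, percent growth endpoint.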 Unmarked numbers belong to inactive results. Active and inactive are the calls of the source. How the source made its calls: active means growth percent below 10; inactive means the rest.

Tests used:
Experiment in all cases: NCI-60 one-dose screen, 48 h (100 = growth as untreated, 0 = no growth, -100 = all killed)
Settings in all cases: 10 µM unless noted
[1] = system: DU-145 prostate
[2] = system: MALME-3M melanoma
[3] = system: MDA-MB-231 breast
[4] = system: RXF 393 renal
[5] = system: SF-268 CNS
[6] = system: SF-539 CNS
[7] = system: UACC-257 melanoma
[8] = system: M14 melanoma
[9] = system: HCT-15 colon
[10] = system: HT29 colon
[11] = system: SNB-75 CNS
[12] = system: SNB-19 CNS
[13] = system: U251 CNS
[14] = system: PC-3 prostate
[15] = system: SK-MEL-5 melanoma
[16] = system: UACC-62 melanoma
[17] = system: LOX IMVI melanoma
[18] = system: SK-MEL-28 melanoma
[19] = system: K-562 leukemia
[20] = system: SF-295 CNS

Row | Compound | growth [1] [%] | growth [2] | growth [3] | growth [4] | growth [5] | growth [6] | growth [7] | growth [8] | growth [9] | growth [10] | growth [11] | growth [12] | growth [13] | growth [14] | growth [15] | growth [16] | growth [17] | growth [18] | growth [19] | growth [20]
1 | COc1ccc2c(c1)CCCC21C(=O)Nc2c(Cl)cccc21 (configuration not stated) | 93 | 63.3% | 77.4% | 86.5% | 75.8% | 73.3% | 83.8% | 38.8% | 85% | 21.1% | 41% | 82.9% | 54.1% | 74.4% | 76.8% | 58% | 71.3% | 64.7% | – | –
2 | CC1=C(O)C(=O)C(c2c(C)cc(C)c(Br)c2C)=C(O)C1=O | 78.4 | – | 93.5% | 28.9% | – | 65.2% | 86.5% | 70.2% | 35.5% | 66.7% | 59.6% | 63.9% | 65.8% | 84.5% | 57.4% | 40.7% | 35.7% | 73.5% | 48.8% | 52.6%
3 | O=C(Nc1ccc2ncnc(Nc3ccc(F)c(Cl)c3)c2c1)c1cccs1 | – | 66.4% | 43.4% | -3.16% (active) | – | 63.5% | 101% | 65% | 51% | 58.7% | 50.5% | 68.9% | 54.7% | 62.8% | 67.1% | 56.4% | 51% | 65.8% | 49.9% | 46.4%
4 | COc1cc2c(cc1OCCCOc1cc3c(cc1OC)C(=O)N1CCC[C@H]1C=N3)C=CC(C)(C)O2 | – | 152% | 88.6% | 94.8% | 91.2% | 126% | 83.9% | 111% | 89.9% | 99.7% | 93.8% | 85.9% | 66.6% | 78.9% | 66.4% | 81% | 69.6% | 33.2% | 71.2% | 123%
5 | CCCCCCCCCC1=NC(C)(C)CN1C(C)(C)CO | – | 106% | 88.1% | 167% | 94% | 87.3% | 121% | 113% | 82.2% | 49.2% | 102% | 92.1% | 82.6% | 83.8% | 84% | 98.8% | 85.6% | 131% | -25.3% (active) | 122%
6 | CC(C)(C)NC(=O)C(OC(=O)C1CCc2cc(F)ccc2O1)c1ccccc1Cl (configuration not stated) | – | 94.4% | 92.4% | 96.3% | – | 108% | 106% | 94.9% | 98.7% | 103% | 83.3% | 97.1% | 102% | 92.4% | 94.5% | 87.6% | 102% | 108% | 103% | 95.4%
7 | O=[N+]([O-])c1ccccc1CN1CCCCC1 | – | 121% | 105% | 104% | 112% | 104% | 110% | 114% | 107% | 113% | 87.8% | 106% | 110% | 91.6% | 105% | 103% | 96.6% | 117% | 136% | 112%
8 | O=C(O)c1cn(-c2ccccc2)nc1-c1ccc(O)cc1 | – | 105% | 95.7% | 108% | – | 101% | 85.1% | 91.8% | 98.4% | 94.7% | 86.1% | 97.4% | 96.4% | 91.2% | 106% | 90.8% | 91.7% | 101% | 100% | 92.8%
9 | CCCCCCCCCCCC1=NC(C)(C)CN1C(C)(C)CO | – | 62.7% | 57.7% | 56.3% | 69.1% | 57.9% | -23.4% (active) | -84.4% (active) | 8.9% (active) | -29.3% (active) | 49.3% | 114% | 21.4% | 54.9% | 8.52% (active) | -69.5% (active) | -35.1% (active) | -5.89% (active) | 57.6% | 90.3%
10 | c1ccc(C2=Nc3ccccc3SC2)cc1 | – | 99.3% | 101% | 129% | – | 103% | 105% | 103% | 105% | 109% | 77.6% | 109% | 94.9% | 66.4% | 105% | 96.7% | 90.4% | 109% | 124% | 97.2%
11 | CCN(CC)c1ccc(C(=N)c2ccc(N(C)C)cc2)cc1 | – | 31.9% | 17.8% | 12.8% | – | -37.4% (active) | -3.29% (active) | -44.4% (active) | 10.9% | 0.0991% (active) | 3.16% (active) | 28.2% | 3.54% (active) | 5.51% (active) | -80.1% (active) | 5.14% (active) | 19.1% | 26.5% | 4.01% (active) | -13.1% (active)
12 | COc1cc(C2=NOC(c3cc(OC)c(OC)c(OC)c3)C2)ccc1OCCCCOc1cc2c(cc1OC)C(=O)N1CCC[C@H]1C=N2 (some centres not stated) | – | -72.2% (active) | 12.3% | -79% (active) | -29.5% (active) | -89.6% (active) | 13.7% | -43.7% (active) | 4.27% (active) | -12.3% (active) | -87.7% (active) | -9.51% (active) | -9.51% (active) | -2.09% (active) | -85.3% (active) | -76.6% (active) | -68.6% (active) | -66.1% (active) | 7.5% (active) | 13.4%
13 | O=C(CCCCCCc1nc2ccc(Br)cc2[nH]1)NO | – | -6.27% (active) | 2.73% (active) | -78.3% (active) | 11.1% | 17.8% | -11% (active) | -16.1% (active) | 35.9% | 1.25% (active) | -2.57% (active) | 1.94% (active) | -15.4% (active) | 16.7% | -81.5% (active) | -79.8% (active) | -98.9% (active) | -16.7% (active) | 6.07% (active) | -17.2% (active)
14 | CCN(CC)c1ccc2nc3c4ccccc4c(=O)cc-3n(-c3ccccc3)c2c1 | – | -32.3% (active) | -24.1% (active) | 6.05% (active) | 15.5% | -30% (active) | -15.8% (active) | -56.8% (active) | 5.16% (active) | 6.55% (active) | -2.25% (active) | 23.6% | 18.9% | 6.03% (active) | -98.1% (active) | -8.44% (active) | -23.2% (active) | 9.68% (active) | 6.09% (active) | -36.7% (active)
15 | COC(=O)c1ccc(NC(N)=NCCC(C)(C)c2ccc(C(F)(F)F)cc2)nc1 | – | -30.9% (active) | 42.7% | 58.7% | – | 79.3% | 38.8% | -40% (active) | 37.8% | 11.6% | 67.3% | – | 30.5% | 36% | -85.4% (active) | 55.2% | -77.3% (active) | 35.2% | 1.24% (active) | 29.5%
16 | COC(=O)c1cc(Cl)cc([N+](=O)[O-])c1O | – | 114% | 123% | 97.1% | 112% | 107% | 100% | 94.9% | 109% | 110% | 97.2% | 108% | 112% | 97.3% | 106% | 110% | 114% | 120% | 68.9% | 101%
17 | C=CCN(CCOC(=O)c1ccc([N+](=O)[O-])cc1)CCOC(=O)c1ccc([N+](=O)[O-])cc1 | – | 98.8% | 96.2% | 138% | 98% | 110% | 97.8% | – | 118% | 111% | 83.7% | 108% | 103% | 85.4% | 94.8% | 110% | 88.8% | – | 92.3% | 107%
